Source: PubChem BioAssay (NCATS)
Results filed as inconclusive are left out. Activity calls are given as the source filed them. The call rests on the fitted dose curve; in most records, active means well fitted curve in the direction sought with a large enough effect; inconclusive means small, poorly fitted or top-dose-only effect, or effect the other way, or another doubt; inactive means no such curve, though single readings can be large or run the other way. Bridge positions count the residues as written; N and C are the ends. Square brackets hold non-standard residues; d marks the D form. Side chains are listed from the residue outwards. Peptide text beside a SMILES is read from it. * marks the point of attachment. Phg(4-OMe) = COc1ccc([C@H](N)C(=O)O)cc1; d(aIle) = CC[C@H](C)[C@@H](N)C(=O)O; d(aThr) = C[C@@H](O)[C@@H](N)C(=O)O; NMeF = CN[C@@H](Cc1ccccc1)C(=O)O; Isobutyryl = CC(C)C(=O)*

assay: DH5-alpha competent E. coli microbial cell viability qHTS against the NCATS CANVASS Library (AID 1347377); conditions: BacTiter-Glo ATP luminescence, overnight; series mostly up to 46.1 µM; viability signal change, negative = cytotoxic: at the top concentration; on viability signal change, negative = cytotoxic: 0% is about no effect
From the text: Natural products and their derivatives continue to be wellsprings of nascent therapeutic potential. However, many laboratories have limited resources for biological evaluation, leaving their previously isolated or synthesized compounds largely or completely untested. To address this issue, the Canvass library of natural products was assembled (https://tripod.nih.gov/canvass), in collaboration with academic and industry researchers, for quantitative high-throughput screening (qHTS) across a diverse set of cell-based and biochemical assays. The pure (>85% purity by liquid chromatography/mass spectrometry [LC/MS]) Canvass library of 346 natural products were submitted by 45 academic laboratories and companies around the world. We collected pure natural products to circumvent deconvolution and structure elucidation due to time and resource limitations. The library was formatted into 1536-well plates and evaluated in 50 qHTS (in an 11-pnt concentration series) bioassays with broad scope of disease-relevant mechanisms. The resulting data set from 50 different assays was then systematically analyzed to identify overall trends and specific natural products with interesting biological activities. Reported herein are the results of each individual qHTS and their corresponding assay protocol. The BacTiter-Glo microbial cell viability assay is a homogeneous method for determining the number of viable bacterial cells in culture based on quantitation of the ATP present. ATP is an indicator of metabolically active cells. The homogeneous assay procedure involves adding a single reagent (BacTiter-GloTM Reagent) directly to bacterial cells in medium and measuring luminescence. National Center for Advancing Translational Sciences (NCATS), Rockville, MD National Institute of Health (NIH), Bethesda, Maryland
DH5-alpha competent E.coli cytotoxicity protocol: 1. In a 1536 well, tissue culture treated white solid bottom plates (Greiner Bio-One North America), 5 uL of DH5-alpha competent E. coli suspension (0.9 OD culture diluted 0.2 OD) was dispensed into columns 1, 2, and 5-48 using the Multidrop Combi dispenser (Thermo Fisher Scientific). 2. Controls and compounds were pin transferred (~23 nL volume) to the assay plates via Wako Pin-tool (Wako Automation, Richmond VA) equipped with a 1536 pin head. The compounds were transferred to columns 5-48 resulting in a final concentration ranging from 0.17nM to 92uM. Daunomycin was used as a control in various concentrations (1mM working concentration; 1:2 dilution; 16 points; n=2; column 2, rows) for a final concentration range of 0.2 nM to 9.2 uM. 3. The assay plates were incubated overnight at 37C, 5% CO2, 95% humidity. 4. 2.5 uL of BacTiterGlo solution (Promega) was then added to the assay plates (column 1-48, rows 1-32). The assay plates were incubated at room temperature for 20 min. 5. Luminescence signal was acquired via the ViewLux plate reader using a clear emission filter, 2 second exposure and 2x binning settings.

SMILES | viability signal change, negative = cytotoxic | outcome
CC[C@H](C)[C@H]1NC(=O)[C@@H](NC(=O)C(C)C)[C@@H](C)OC(=O)[C@H](COC(=O)CNC(C)=O)NC(=O)[C@@H]([C@@H](C)O)NC(=O)[C@H](Cc2ccccc2)N(C)C(=O)[C@H](c2ccc(OC)cc2)NC1=O (Isobutyryl-T[d(aIle)][Phg(4-OMe)][NMeF][d(aThr)]S([Gly-Ac]); ester 1-C) | 11.6% (inactive) | –
C=C(C)C(=O)O[C@H]1C[C@@]2(C)OC(=CC2=O)/C(C)=C\[C@H]2OC(=O)C(=C)[C@H]12 | – | inactive
COc1cc(/C=C/C(=O)OC[C@@H](Cc2ccc(O)c(OC)c2)[C@@H](COC(=O)/C=C/c2ccc(O)c(OC)c2)Cc2ccc(O)c(OC)c2)ccc1O | – | inactive
C[C@H]1C=C[C@H]2CCCC[C@@H]2[C@H]1C(=O)[C@H]1CC2=C(C(=O)O)CCN2C1=O | 15.8% (inactive) | –
CC(C)[C@@H]1CC(=O)c2coc3c2[C@H]1C[C@@H](C)C3=O | 26.3% (inactive) | –
CC[C@H](O)CCCCC[C@@H]1NC(=O)[C@H]2CCCCN2C(=O)[C@H]([C@H](C)CC)NC(=O)[C@H](Cc2cn(OC)c3ccccc23)NC1=O | 27.6% (inactive) | –
COC(=O)[C@]1([C@H]2CCC(=O)O2)CC(=O)c2c(O)cc(C)cc2O1 | 16.9% (inactive) | –
CO[C@@H]1[C@H](O)[C@@H](C)O[C@@H](OC[C@@H]2C(C)OC(=O)/C=C/[C@H](C)C(O[C@@H]3O[C@H](C)CC4(OC(=O)O[C@@H]4C)C3O)[C@@H](C)CC(C)C(=O)/C=C/[C@H]3OC23)[C@@H]1OC (stereo not given in full) | 6.84% (inactive) | –
COc1cc2c(cc1OC)[C@@H](c1ccc3c(c1)OCO3)C(C)C(C)C2=O (stereo not given in full) | 0.879% (inactive) | –
O=C1CCC(=O)N(O)CCCCCNC(=O)CCC(=O)N(O)CCCCCNC(=O)CCC(=O)N(O)CCCCCN1 | -1.99% (inactive) | –
C=C[C@]1(C)CC[C@@H]([C@H](C)C(=O)/C=C/C(C)(C)O)O1 | – | inactive
C=C[C@@]1(C)CC[C@@H]([C@H](C)C(C)=O)O1 | – | inactive
C/C=C(/C)c1cc(O)c(C)c2c1Oc1cc(O)cc(C)c1C(=O)O2 | – | inactive
C[C@]12CCC[C@](C)(C(=O)O)[C@@H]1CC[C@@]1(C)c3cocc3CC[C@H]21 | – | inactive
C/C(=C\[C@@H](C)CC/C=C/CC/C=C/C(=O)O)[C@H](O)[C@H](C)C(=O)CCCC1CC(=O)NC(=O)C1 | – | inactive
C[C@@]12C[C@@H](C[C@@H]3C(=O)O[C@@H](c4ccoc4)[C@H](OC(=O)c4ccccc4)[C@@H]31)OC2=O | – | inactive
CC(C)=CC[C@H]1C[C@@]2(CC=C(C)C)C(=O)[C@](CC=C(C)C)(C(=O)C(C(=O)c3ccccc3)=C2O)C1(C)C | – | inactive
CC[C@@H](c1cc(OC)c(OC)cc1OC)[C@H](C)[C@@H](/C(C)=C/c1cc(OC)c(OC)cc1OC)c1cc(OC)c(OC)cc1OC | – | inactive
C/C=C(/CO)C(=O)O[C@@H]1[C@H](O)[C@@H](C(=O)OC)O[C@@H]2C[C@H]3OC(n4cnc5c(N)ncnc54)[C@H](OC)[C@H]3O[C@@]12O (stereo not given in full) | 3.6% (inactive) | –
C=C1C[C@]23C=CC(=O)[C@@](C)(CCCC(C)C(=O)N[C@@H](CO)C(=O)O)[C@@H]2C[C@@H]1CC3 (stereo not given in full) | – | inactive

SMILES | viability signal change, negative = cytotoxic | outcome
CC[C@H]1[C@@H](C)[C@@H](c2cc(OC)c(OC)cc2OC)[C@H](C)[C@@H](c2cc(OC)c(OC)cc2OC)[C@@]12C=C(OC)C(=O)C=C2OC | – | inactive
CCCc1c2c([nH]c(=O)c1C)C(=O)c1[nH]c(=O)c(C)c(CCC)c1C2=O | 3.43% (inactive) | –
C=CC(CCCCC)C1C(=O)NC(=O)C1C(=O)C1C2C(C)CC(C(=O)O)CC2CC1(O)C(=O)/C=C/C (stereo not given) | 4.43% (inactive) | –
C/C=C1/C2=CCCN3C(=O)O[C@H]([C@H]1O)[C@H]23 | 14.4% (inactive) | –
C/C=C/c1cc2c(c(=O)o1)C(=O)[C@@H](O)[C@H](C)O2 | – | inactive
COc1ccc([C@@H]2c3cc4c(cc3C(=O)C(C)C2C)OCO4)cc1OC (stereo not given in full) | – | inactive
C/C=C1/CN2C3CC1C1C=CC(=O)N4c5ccccc5[C@@]3(C[C@@H]2C2=C[C@H]3C5CC6N(CC[C@@]67c6ccccc6N(C2=O)[C@@H]37)C/C5=C/C)[C@H]14 (stereo not given in full) | 12% (inactive) | –
C[n+]1cc2cc(C(N)=O)[nH]c3c(=N)c(Cl)c(N)c1c23 | – | inactive
C=C1C[C@H]2O[C@@H]3[C@@H]4[C@H](CC[C@@](C)(O)[C@@H]42)[C@H](C)COC3(C)[C@@H](OC(=O)CCCCCCC)CC1=O (stereo not given in full) | – | inactive
C[C@@]12CCC[C@@](C)(C(=O)O)[C@H]1C[C@@H](O)[C@@]13C[C@@H](CC[C@@H]21)[C@](C)(O)C3 | 2.55% (inactive) | –
COc1cc(C2C3=C(Cc4cc5c(cc42)OCO5)C(=O)OC3)cc(OC)c1OC (stereo not given) | 2.25% (inactive) | –
CC[C@@H]1C[C@@]2(CC)OC(=O)[C@@]3(CC)[C@H](CC)[C@@H]1[C@@H]23 | – | inactive
CO/C=C/C(=O)c1cc2cnc3c(N)cc(=NC(=O)C(C)C)c([nH]1)c23 | 6.59% (inactive) | –
[C-]#[N+][C@@]12C(=O)[C@@H]3[C@@H](O[C@@]4(C(=O)N(C)c5cccc1c54)C3(C)C)C(=O)[C@@]2(C)C=C | 1.81% (inactive) | –
C[C@@]1(CCC(=O)Nc2c(O)ccc(C(=O)O)c2O)C(=O)C=C[C@]23C[C@H]4C[C@H](O[C@@]4(C)C2)C31 (stereo not given in full) | – | inactive
C/C1=C/[C@@H](C)[C@H](O)C/C=C/CC/C=C/C(=O)O[C@@H]1[C@H](C)C(=O)CCCC1CC(=O)NC(=O)C1 | 20% (inactive) | –
COc1cc2oc3ccccc3c(=O)c2cc1OC | 2.33% [at 91.4 µM] (inactive) | –
O=C1CC(c2ccc(O)cc2)Oc2cc(O)ccc21 (stereo not given) | -2.73% (inactive) | –
Cc1cc(O)cc2c1C(=O)c1c(O)cc(O)cc1C2=O | – | inactive
COc1cc([C@@H]2c3cc4c(cc3C[C@@]3(O[C@@H]5O[C@H](CO)[C@@H](O)[C@H](O)[C@H]5O)COC(=O)[C@H]23)OCO4)cc(OC)c1OC | 7.54% (inactive) | –
